# High-throughput results (PubChem BioAssay)
# Sampled rows, rich in hits. Any-hit rate of the full collection: about 7.5%.
# Giardia FBPA inh-1: Giardia lamblia aldolase inhibition. A8B2U2. purified Giardia FBPA. Potency, µM (doses to about 59.6 µM), without a hit: at the highest dose activity, negative = inhibition, hits mostly inhibitors. 290,000 compounds, 0.71% hits. AID 2451; also: potency is read from the fitted curve at half-maximal effect; nearly all actives have a fitted effect of over 55% in size
# Target sequence (A8B2U2 whole entry, looked up): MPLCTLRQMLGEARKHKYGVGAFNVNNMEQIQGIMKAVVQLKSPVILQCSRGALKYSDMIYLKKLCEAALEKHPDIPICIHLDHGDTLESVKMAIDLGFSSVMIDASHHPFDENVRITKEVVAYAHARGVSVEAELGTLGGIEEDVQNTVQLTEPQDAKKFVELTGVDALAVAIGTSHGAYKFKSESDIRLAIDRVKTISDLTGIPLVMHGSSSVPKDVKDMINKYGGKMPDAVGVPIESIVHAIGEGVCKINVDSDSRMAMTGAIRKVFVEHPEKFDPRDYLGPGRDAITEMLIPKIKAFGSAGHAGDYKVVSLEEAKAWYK
#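 Giardia FBPA (40 nM reagent) was preincubated 10 min at RT with compound (up to 57.5 uM final), then substrate plus GAPDH/TPI/NAD/arsenate coupling system with diaphorase/resazurin was added; resorufin fluorescence (525/598 nm) was read after 20 min.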
# VACV mCherry inh: vaccinia inhibition (mCherry reporter); Vaccinia virus mCherry reporter infection, fluorescence; Potency, µM (series often up to 36.5 µM), inactives show at the top dose activity change, negative = inhibition, most hits filed as inhibitors; 310,000 compounds, 0.63% hits; calls by dose curve; tested in A549 cells; also: potency is read from the fitted curve at half-maximal effect; nearly all actives have a fitted effect of over 35% in size
# FMDV inh: foot and mouth disease virus antiviral activity. FMDV antiviral cell-based qHTS. Potency, µM (titrated, usually from 57.9 µM), inactives show at the highest dose activity change, negative = inhibition, hits mostly inhibitors. 410,000 compounds, 1.2% hits. AID 1159524; calls by dose curve; tested in HEK293T cells; also: read-out not given here; potency is read from the fitted curve at half-maximal effect; nearly all actives have a fitted effect of over 45% in size
# HCMV antiviral: inhibitors of human cytomegalovirus; AID 1259415; activity change, negative = inhibition, % at 57.5 µM; HFF cells, HCMV-luciferase reporter, 72 h; hits give low values; 410,000 compounds, 4.5% hits; in the data active = activity change below about -60%; inconclusive = no clear call, values can overlap the other calls; inactive = above about -39%
#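 Two compound doses tested in HFFs infected with HCMV-luciferase, MOI 1 PFU/cell, 72 h at 37C. Lysate luminescence read with OneGlo; data normalized against buffer-only and 10uM Salinomycin inhibitor controls.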
# HCV inh: HCV inhibition; Huh7.5.1 HCVcc-Cre infection, luciferase reporter, 44 h; 340,000 compounds, 3.4% hits; Potency, µM (top dose mostly 41.8 µM), inactives show at the top dose activity change, negative = inhibition, hits mostly inhibitors; also: potency is read from the fitted curve at half-maximal effect
#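 Infectious HCV cell culture screen: compound-treated cells (1,000/well, pre-plated 4 h) are infected with HCVcc-Cre at roughly 0.5 moi and grown 44 h. Infection is quantified by luciferase signal after 15 min substrate incubation at room temperature.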
# VACV Venus inh: inhibitors of vaccinia virus (Venus reporter). Vaccinia virus Venus reporter expression, fluorescence. Potency, µM (doses to about 36.5 µM), for inactives: top-dose activity change, negative = inhibition, most hits filed as inhibitors. 330,000 compounds, 0.46% hits. AID 720580; calls by dose curve; tested in A549 cells; also: potency is read from the fitted curve at half-maximal effect; nearly all actives have a fitted effect of over 30% in size
# Giardia growth: inhibitors of Giardia lamblia growth; Potency, µM (highest dose often 57.5 µM), for the others: top-dose activity change, negative = inhibition, usual class: inhibitors; 1,500 compounds, 5% hits; Giardia lamblia trophozoite growth inhibition; shares compounds with Giardia FBPA inh-1;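 also: potency is read from the fitted curve at half-maximal effect; trophozoites exposed to compound for 48 h at 37 °C; nearly all actives have a fitted effect of over 70% in size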
# Mammal cell tox: toxic to mammalian cells in Giardia aldolase counter-screen. mammalian cell viability counter-screen, qHTS. shares compounds with Giardia FBPA inh-1. 1,500 compounds, 4% hits. Potency, µM (doses to about 57.5 µM), without a hit: at the highest dose viability change, negative = toxicity, most hits filed as inhibitors. AID 2786;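 also: Chinese hamster ovary cells used as mammalian cytotoxicity surrogate; viability measured as cellular ATP by luminescence; potency is read from the fitted curve at half-maximal effect; compound exposure lasted 48 h before reading; nearly all actives have a fitted effect of over 60% in size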
# Giardia FBPA inh-2: confirmation of Giardia fructose-bisphosphate aldolase inhibitors; shares compounds with Giardia FBPA inh-1; purified Giardia aldolase enzyme activity, qHTS; Potency, µM (titrated, usually from 57.5 µM), without a hit: top-dose activity change, negative = inhibition, usual class: inhibitors; 1,500 compounds, 5% hits; also: potency is read from the fitted curve at half-maximal effect; nearly all actives have a fitted effect of over 45% in size
# Rabbit aldolase: selectivity test for Giardia aldolase inhibitors: rabbit aldolase; shares compounds with Giardia FBPA inh-1; Rabbit muscle FBPA enzyme inhibition, selectivity counter-screen; Potency, µM (top dose mostly 57.5 µM), for inactives: at the highest dose activity, negative = inhibition, actives largely listed as inhibitors; 1,500 compounds, 4% hits; AID 2794; also: potency is read from the fitted curve at half-maximal effect; nearly all actives have a fitted effect of over 60% in size
# Target sequence (P00883 whole entry, looked up): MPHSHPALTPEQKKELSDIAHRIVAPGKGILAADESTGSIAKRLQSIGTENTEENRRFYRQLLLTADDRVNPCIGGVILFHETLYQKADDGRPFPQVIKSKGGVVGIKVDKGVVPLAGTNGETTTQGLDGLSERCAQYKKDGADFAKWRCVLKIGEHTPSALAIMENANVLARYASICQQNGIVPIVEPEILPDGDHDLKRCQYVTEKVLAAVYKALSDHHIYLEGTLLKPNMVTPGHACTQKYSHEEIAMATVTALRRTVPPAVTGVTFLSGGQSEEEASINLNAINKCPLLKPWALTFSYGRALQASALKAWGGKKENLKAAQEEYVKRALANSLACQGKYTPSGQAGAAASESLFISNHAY
# GAPDH counter: counter-screen for Giardia aldolase inhibitors: GAPDH coupling enzyme. shares compounds with Giardia FBPA inh-1. GAPDH coupling enzyme counterscreen, biochemical, qHTS. Potency, µM (top dose mostly 57.5 µM), without a hit: top-dose activity change, negative = inhibition, actives largely listed as inhibitors. 1,500 compounds, 6% hits; also: potency is read from the fitted curve at half-maximal effect; nearly all actives have a fitted effect of over 55% in size
# * = called active by the depositor; i = inactive; u = inconclusive; x = not tested or not shown; [ ] = remark or other dose. Unless noted, calls follow the shape of the dose curve; as a rule, active = well fitted curve in the direction sought with a large enough effect; inconclusive = small, poorly fitted or top-dose-only effect, or another doubt; inactive = no such curve, though single readings can be large; an effect the other way counts as inactive or inconclusive. % is scaled to controls: 0 for no effect and ±100 for the full control effect.
SMILES,Giardia FBPA inh-1,VACV mCherry inh,FMDV inh,HCMV antiviral,HCV inh,VACV Venus inh,Giardia growth,Mammal cell tox,Giardia FBPA inh-2,Rabbit aldolase,GAPDH counter
COc1ccc([C@H]2/C=C\CN(Cc3ccc(N(C)C)cc3)[C@@H](C)C(=O)N2Cc2ccc(F)cc2)cc1,x,u,-14.6%,-11.1,10.0%,-23.8%,x,x,x,x,x
Cn1c(SCC(=O)NCC2CCCO2)nnc1-c1ccco1 (centres undefined),x,x,-3.0%,2.2,6.4%,x,x,x,x,x,x
CCOC(=O)C1CCCN(CC(=O)c2ccc(F)cc2)C1 (centres undefined),15.8µM*,-10.9%,16.6%,u,31.8%,3.1%,4.9%,4.9%,4.1%,4.9%,17.0%
CCn1cc(S(=O)(=O)c2cc(C)cc(C)c2)c(=O)c2cc(F)c(N3CCN(c4ccccc4)CC3)cc21,x,-16.9%,2.0%,-20.0,x,-27.2%,x,x,x,x,x
CCOC(=O)Cc1csc(NC(=S)NC(=O)c2cccc([N+](=O)[O-])c2)n1,4.46µM*,i,-26.3%,7.9,2.3%,-2.8%,u,4.0%,12.5%,3.6%,11.2%
CC(=O)N1CCc2c(sc3c2c(=O)n(-c2ccccc2)c(=O)n3CC(=O)NCC2CCCO2)C1 (centres undefined),10µM*,i,-18.6%,40.3,13.7%,-2.5%,-4.3%[38.3 µM],-12.8%,-26.7%,-15.2%,-9.2%
Cc1cc(Nc2ccc(Br)c(C)c2)n2nc(-c3ccco3)nc2n1,x,u,u,-37.5,x,u,x,x,x,x,x
O=C(COC(=O)CCC(=O)c1cccs1)Nc1ccc(F)c(F)c1F,x,x,1.2%,-30.8,15.7%,x,x,x,x,x,x
O=C(Nc1ccccc1)c1cc2ccccc2c(=O)s1,2.8%,-6.3%,38.0%,5.5,u,-2.8%,x,x,x,x,x
O=C(COc1ccccc1C(=O)Nc1ccccc1)Nc1ccccc1Cl,x,-16.8%,x,x,x,-21.7%,x,x,x,x,x
COc1ccc(OC)c(S(=O)(=O)NNC(=S)Nc2ccc3c(c2)OCO3)c1,8.91µM*,i,60.2%,16.4,12.3%,-23.5%,9.1%[38.3 µM],-0.8%,-16.0%,-10.4%,-16.6%
COc1ccc(NC(=O)CCNC(=O)C2CCN(S(=O)(=O)c3ccccc3)CC2)cc1OC,x,-18.1%,-16.0%,11.1,x,-13.2%,x,x,x,x,x
COc1cc(=O)n2c(c1C(=O)NCc1ccco1)CCN(Cc1ccc3ccccc3c1)CC2,x,i,-11.7%,x,x,-12.0%,x,x,x,x,x
O=C(Nc1ccc(N2CCOCC2)c2nonc12)C1CCCC1,0.5µM*,-19.0%,23.4%,0.4,0.3%,-19.5%,-23.9%[38.3 µM],-3.5%,-16.7%,-4.5%,-23.6%
CCC[C@H]1[C@@H](NS(=O)(=O)c2cccs2)CC[C@@]23CCCN2C(=O)CCC[C@@H]13,x,x,x,-4.6,x,x,x,x,x,x,x
Cc1cccc2c(N3CCCC3)nc(CNS(=O)(=O)c3ccc4ccccc4c3)nc12,x,-12.9%,3.7%,x,x,7.8%,x,x,x,x,x
CC1c2cccc(O)c2C(O)=C2C(=O)[C@]3(O)C(O)=C(C(N)=O)C(=O)C(N(C)C)C3C(O)C21 (some centres undefined),u,-10.1%,-6.3%,x,x,-9.3%,x,x,x,x,x
CC(C)CC(=O)N1CCN(Cc2ccc(Cl)cc2)CC1,28.2µM*,i,-25.3%,33.7,-7.9%,-16.0%,-29.6%,-2.6%,-0.5%,3.6%,8.0%
COC(=O)c1cnc(NNS(=O)(=O)c2ccc(Cl)cc2)nc1C(F)(F)F,15.8µM*,i,2.4%,3.4,12.9%,-16.6%,-2.9%,-7.0%,-5.9%,1.7%,4.2%
CC(=O)Oc1ccc(/C=N/NC2=NS(=O)(=O)c3ccccc32)cc1,7.94µM*,x,-6.2%,-10.0,11.8%,x,-26.5%,0.7%,10.0%,1.1%,11.6%
N#C/C(=C(/O)COC(=O)c1cccnc1Cl)c1nc2ccccc2[nH]1,17.7µM*,3.7%,40.9%,-35.9,-19.0%,1.2%,20.2%,-3.6%,-16.2%,-12.8%,-14.5%
[NH-]c1ncnc2c1N=C[N+]2=CC=CCO,8.91µM*,-0.3%,3.5%,-7.9,-3.6%,-5.8%,-10.3%[38.3 µM],8.4%,2.2%,5.9%,11.4%
CCOC(=O)CN1C(=O)/C(=C2\SC(=S)N(NC(=O)c3cccnc3)C2=O)c2ccccc21,14.1µM*,x,-21.4%,3.4,11.0%,x,6.31µM*,14.6%,-23.7%,-15.8%,u
O=C(O)CCCNc1cc(N2CCN(C(=O)c3ccco3)CC2)c2noc3c2c1C(=O)c1ccccc1-3,3.55µM*,i,8.1%,-20.3,-5.2%,299.5%,u,-18.0%,u,u,u
Cn1c(N)c(C(=O)CSc2ccc3c(c2)OCCO3)c(=O)n(C)c1=O,8.7%,x,-0.5%,-12.2,-8.1%,-11.1%,x,x,x,x,x
SMILES,Giardia FBPA inh-1,VACV mCherry inh,FMDV inh,HCMV antiviral,HCV inh,VACV Venus inh,Giardia growth,Mammal cell tox,Giardia FBPA inh-2,Rabbit aldolase,GAPDH counter
CSC(=O)NC(=O)NC(=O)c1ccc([N+](=O)[O-])cc1,1.2%,i,22.2%,39.1,4.6%,-10.6%,x,x,x,x,x
CC(C)CC(=O)N1CCN(Cc2ccc(C(F)(F)F)cc2)CC1,31.6µM*,x,-27.0%,-8.8,u,x,-22.9%,-22.2%,6.1%,-5.0%,-13.4%
N#C/C(=C(/O)COC(=O)c1ccc(O)cc1)c1nc2ccccc2[nH]1,9.98µM*,i,2.0%,-1.5,9.4%,-12.4%,-14.7%,1.5%,-7.2%,2.3%,2.7%
CN1/C(=C\C(=O)CSc2nnc(N)s2)C(C)(C)c2ccccc21,3.3%,-10.0%,u,u,-8.1%,-11.9%,x,x,x,x,x
COc1ccc(OC)c(/C=N/NC2=NS(=O)(=O)c3ccccc32)c1,15.8µM*,x,-9.0%,0.5,13.5%,x,-16.7%[10.4 µM],-4.3%,1.4%,7.7%,10.5%
CC(C)CC(=O)N(c1nnc(-c2cccnc2)s1)C1CCCC1,6.1%,-12.3%,1.7%,-0.9,13.2%,-9.2%,x,x,x,x,x
COc1cc(CN2CCN(Cc3ccc([N+](=O)[O-])cc3)CC2)c([N+](=O)[O-])cc1OC,12.6µM*,x,u,-75.7*,-4.3%,x,-17.2%,8.7%,u,-23.2%,-10.7%
COc1cc(OC)cc(C(=O)NNC(=S)NC(=O)c2cccnc2)c1,2µM*,x,1.8%,-25.5,10.5%,x,15.8µM*,6.5%,13.1%,8.7%,14.1%
